Results reported in PubChem BioAssay AID493066 (National Center for Advancing Translational Sciences (NCATS), 2011).
Inconclusive results are not listed. Activity calls are given as the source filed them. Calls come from the whole dose curve; as a rule, active = well fitted cell-killing curve with a large enough effect; inconclusive = small, poorly fitted or top-dose-only effect; inactive = flat fitted curve, though single readings scatter.

Test: HBEC Cell Viability Secondary Assay for qHTS Assay for Epigenetic Modulators
Details: HBEC normal bronchial cells viability, ATP luminescence, 72 h
From the text: NIH Molecular Libraries Screening Centers Network [MLSCN] NIH Chemical Genomics Center [NCGC] MLSCN Grant: 1 X01 MH079860-01 Assay Provider: Elisabeth D. Martinez, University of Texas SW Medical Center NCGC Assay Overview: This secondary assay characterizes selected actives identified in the qHTS of the Locus Derepression (LDR) assay (PubChem AID 1865). The LDR assay detects the derepression of a GFP reporter that is stably integrated in a region of the genome of murine c127i mammary cells that is presumably silenced. Compounds that cause derepression of the locus to express GFP are identified by enumerating GFP positive cells using a laser-scanning microplate cytometer. […] Cell viability was measured using a luminescence-based detection reagent that measures cellular ATP levels.
NCGC Assay Protocol Summary HBEC cells were seeded at 125 cells/5 uL/well in white, solid bottom, 1536 well plates (Greiner). […] Plates were incubated 72 hours at 37deg C and 5% CO2, then 3.5 uL/well CellTiter-Glo(R) (Promega) detection reagent was added, plates were incubated at ambient temperature for 10 minutes and luminescence was measured by a ViewLux (Perkin Elmer) reader. […] A quantitative high-throughput screen identifies potential epigenetic modulators of gene expression. […] A quantitative high-throughput screen identifies potential epigenetic modulators of gene expression. […]

Structure (SMILES): COc1ccc(OC)c(N2C(=O)NC(=O)/C(=C\c3ccc([N+](=O)[O-])s3)C2=O)c1
- Potency: 28.1 µM (active)

Structure (SMILES): O=C1NC(=O)N(CCc2ccc(F)cc2)C(=O)/C1=C/C=C/c1ccccc1
- Potency: 7.91 µM (active)
